# Assay outcomes deposited in PubChem BioAssay by National Center for Advancing Translational Sciences (NCATS).
# Only some compounds are listed: those with a hit (about 19% of all), similar ones and a draw of the others.
# DT40 TDP1 no CPT – qHTS for Inhibitors of human tyrosyl-DNA phosphodiesterase 1 (TDP1): qHTS in cells in absence of CPT; DT40 Tdp1-/- hTDP1 cells, no CPT, ATP luminescence, 48 h; Potency, µM (series often up to 46.2 µM), inactives show top-dose activity change, negative = growth inhibition, most hits filed as inhibitors; 420,000 compounds, 15% hits; also: potency is read from the fitted curve at half-maximal effect; % is scaled to controls: 0 for no effect and ±100 for the full control effect; nearly all actives have a fitted effect of over 55% in size
#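 Luminescent ATP content (CellTiter-Glo) served as the growth readout. Knockout chicken DT40 cells expressing human TDP1 were exposed to compounds without camptothecin for a minimum 48 hr at 37 °C.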
# TDP1 cell CPT – qHTS for Inhibitors of human tyrosyl-DNA phosphodiesterase 1 (TDP1): qHTS in cells in presence of CPT. 420,000 compounds, 12% hits. Potency, µM (titrated, usually from 46.2 µM), inactives show top-dose activity change, negative = growth inhibition, hits mostly inhibitors. chicken DT40 Tdp1-/-;hTDP1 cells + 20 nM CPT, ATP luminescence, 48 h; also: potency is read from the fitted curve at half-maximal effect; % is scaled to controls: 0 for no effect and ±100 for the full control effect; nearly all actives have a fitted effect of over 55% in size
#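 Chicken DT40 Tdp1-/- cells complemented with human TDP1, 400 cells/well, exposed to compounds plus 20 nM camptothecin for at least 48 h at 37 C; viability read as ATP content by CellTiter-Glo luminescence.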
# ASM inhibitor – Inhibitors of Secretory Acid Sphingomyelinase (S-ASM): qHTS. placental ASM, HMU-PC fluorogenic substrate, 60 min. Potency, µM (series often up to 57.5 µM), for inactives: at the top dose activity change, negative = inhibition, most hits filed as inhibitors. 340,000 compounds, 0.006% hits. AID 504937, 2011; also: potency is read from the fitted curve at half-maximal effect
# Target sequence (P17405 47-631 limits assumed): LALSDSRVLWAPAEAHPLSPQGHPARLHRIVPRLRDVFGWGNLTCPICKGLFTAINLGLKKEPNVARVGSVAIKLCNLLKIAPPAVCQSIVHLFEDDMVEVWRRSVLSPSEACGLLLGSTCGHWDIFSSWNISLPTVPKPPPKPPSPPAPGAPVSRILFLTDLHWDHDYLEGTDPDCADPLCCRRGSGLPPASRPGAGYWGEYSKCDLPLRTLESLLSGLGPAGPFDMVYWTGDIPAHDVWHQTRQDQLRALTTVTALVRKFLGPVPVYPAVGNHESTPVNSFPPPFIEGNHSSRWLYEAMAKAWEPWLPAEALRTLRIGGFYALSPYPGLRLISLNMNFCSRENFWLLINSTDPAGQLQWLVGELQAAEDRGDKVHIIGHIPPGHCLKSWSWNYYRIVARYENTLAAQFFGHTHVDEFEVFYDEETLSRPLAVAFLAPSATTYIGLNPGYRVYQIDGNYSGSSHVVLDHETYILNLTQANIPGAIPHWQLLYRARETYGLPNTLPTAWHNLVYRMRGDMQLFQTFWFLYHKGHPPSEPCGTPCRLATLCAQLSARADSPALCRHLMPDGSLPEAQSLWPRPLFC
#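 Fluorogenic HMU-PC substrate (9 uM final) is turned over by placental ASM in 60 min at 37 C after a 10 min compound preincubation. Reaction ended by alkaline stop (pH 10), with fluorescence read at 386/447 nm.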
# TGFb inhibitor – qHTS for Inhibitors of TGF-b; 410,000 compounds, 1.2% hits; Potency, µM (top dose mostly 46.1 µM), for the others: at the top dose activity, negative = inhibition, usual class: inhibitors; HepG2 CAGA-GFP TGF-b/SMAD3 reporter, GFP fluorescence, 18 h; TGF-beta stimulated, 500 pg/mL final; also: potency is read from the fitted curve at half-maximal effect; % is scaled to controls: 0 for no effect and ±100 for the full control effect; nearly all actives have a fitted effect of over 65% in size
#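 HEPG2 CAGA-GFP, 1000 cells/well; 2 h settle, 37 C; cpd via pin tool; TGF-b 500 pg/mL final; 18 h, 37 C; GFP imaging ex488/em500-530; %Activity normalised to -TGF-b and +DMSO controls; CRC fit, curve class.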
# HepG2 viability – qHTS for Inhibitors of TGF-b: Cytotox Counterscreen | 410,000 compounds, 0.76% hits | Potency, µM (highest dose often 46.1 µM), for the others: at the highest dose activity change, negative = cytotoxicity, most hits filed as cytotoxic | HepG2 CAGA-GFP viability, ATP luminescence, 18 h; also: potency is read from the fitted curve at half-maximal effect
#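 HepG2 CAGA-GFP cells (1000/well, DMEM with 1% FBS) received compound, then TGF-beta at 500 pg/mL final, and were incubated 18 hours at 37 degrees C. Viability was read by CellTiter-Glo luminescence. Media-only wells were set as complete cell-killing and DMSO as no toxicity.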
# IL1B secr inh – qHTS for Inhibitors of Inflammasome Signaling: IL-1-beta AlphaLISA Primary Screen; AID 743279, 2014; THP-1 LPS/ATP IL-1B secretion, AlphaLISA, 16 h; hits give low values; 360,000 compounds, 4.7% hits; activity change, % at 57.5 µM; in the data active = activity change below about -50%; inconclusive = mostly about -30% to -49%; also: % is scaled to controls: 0 for no effect and ±100 for the full control effect
#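 Secreted IL-1B measured by AlphaLISA bead assay after 16 h compound exposure of THP-1 cells; compounds (final up to 57.5 uM) added 1 h before LPS (250 ng/mL) and ATP (1.25 mM) stimulation; lower signal means less secretion.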
# * marks the source's active call; other numbers are inactive results; i = inactive; ? = inconclusive; nt = no result shown. Unless noted, calls follow the shape of the dose curve; as a rule, active = well fitted curve in the direction sought with a large enough effect; inconclusive = small, poorly fitted or top-dose-only effect, or another doubt; inactive = no such curve, though single readings can be large; an effect the other way counts as inactive or inconclusive.
SMILES,DT40 TDP1 no CPT,TDP1 cell CPT,ASM inhibitor,TGFb inhibitor,HepG2 viability,IL1B secr inh
c1cc2c(cc1[C@H]1OC[C@H]3[C@@H]1CO[C@H]3c1ccc3c(c1)OCO3)OCO2,?,?,15.5%,-14.4%,-27.1%,-21.2
CCN(C1CCCCC1)S(=O)(=O)c1ccc(S(=O)(=O)N(CC(=O)Nc2ccccc2)C2CC2)cc1,?,?,-9.9%,-35.3%,-31.0%,0.0
C[C@H]1COC(=O)[C@@H](Cc2ccc(F)cc2)CC/C=C/C[C@H](CC(=O)N(CCO)Cc2ccccc2)C(=O)N1,16.4µM*,16.4µM*,-3.0%,0.0%,-7.5%,-28.4
COC(=O)C1=C(c2ccc(F)cc2OCc2ccccc2)C[C@@H]2CC[C@H]1N2C(=O)NCCOc1ccc(OC)cc1,16.4µM*,?,-4.9%,?,1.6%,?
c1ccc(C[n+]2ccccc2)cc1,16.4µM*,?,-7.6%,-20.0%,-1.2%,0.0
COC(=O)C1=C(c2ccc(F)cc2OCc2ccccc2)C[C@@H]2CC[C@H]1N2C(=O)NCCc1ccc(F)cc1,20.6µM*,?,-0.2%,?,-6.2%,?
COC(=O)C1=C(c2ccc(C(C)=O)cc2)C[C@@H]2CC[C@H]1N2C(=O)N1CCC(O)(c2ccc(Cl)cc2)CC1,9.2µM*,16.4µM*,-9.5%,-25.4%,-16.2%,-15.9
O=S(=O)(c1ccccc1)C1CN1c1c(F)c(F)c(F)c(F)c1F (stereo unspecified),?,-19.0%,nt,nt,nt,0.0
C[C@H]1CC[C@@H]2[C@@H](C)[C@H]3C(CC4C5CC=C6CC(O[C@@H]7O[C@H](CO)C(O[C@@H]8O[C@@H](C)[C@H](O)[C@@H](O)[C@H]8O)[C@H](O)[C@H]7O[C@@H]7O[C@@H](C)[C@H](O)[C@@H](O)[C@H]7O)CC[C@]6(C)C5CC[C@@]43C)N2C1 (stereo partly specified),nt,nt,nt,14.1µM*,20µM*,nt
COC(=O)C1=C(c2ccc(F)cc2OCc2ccccc2)C[C@@H]2CC[C@H]1N2C(=O)NCCOc1ccccc1,16.4µM*,?,1.4%,?,-19.8%,?
ClCCN1CCSCC1,?,?,2.4%,2.2%,-7.6%,-14.0
Cn1c(O)c(/C=C2\N=c3ccccc3=C2CCNC(=S)NC2CC2)c(=O)n(C)c1=O,23.1µM*,14.6µM*,-0.1%,-12.3%,10.0%,-96.0*
Cn1c(O)c(C=NC2CCCCCC2)c(=O)[nH]c1=S,14.7%,-17.0%,-2.9%,2.5%,-1.8%,-9.4
O=C1NC(=O)C(Cc2ccccc2)(Cc2ccccc2)C(=O)N1Cc1ccccc1,?,23.1µM*,-15.0%,?,-52.9%,-53.8*
COC(=O)C1=C(c2ccccc2OCc2ccccc2)C[C@@H]2CC[C@H]1N2C(=O)NCc1cccc(F)c1,?,?,-4.2%,?,30.6%,?
CC(C)[C@H]1C(=O)O[C@@H]2CCN3CC=C(COC(=O)[C@](C)(O)[C@]1(C)O)[C@H]23,-18.7%,?,2.4%,2.0%,-0.8%,9.4
CC1(C)[C@@H](O)C[C@H]2[C@](C)(O)[C@@H]3CC[C@H]4[C@@H](O)[C@@]3(C[C@@H](O)[C@@]21O)C[C@@]4(C)O,6.4%,-2.5%,nt,nt,nt,nt
Cc1ccc(NC(=O)COc2ccc(-c3nn(C)c(=O)c4ccccc34)cc2)c(C)c1,13µM*,16.4µM*,nt,nt,-10.1%,nt
O=C(NCCc1ccccc1)c1ccc2nccnc2c1,-22.6%,?,2.6%,14.2%,2.5%,8.2
CCCCn1c(N)c(N(CC(C)C)C(=O)c2cc(Br)c(Br)s2)c(=O)[nH]c1=O,23.1µM*,?,1.6%,-5.3%,-3.2%,-26.2
S=C1NCCN1,-8.2%,-6.2%,2.8%,-14.5%,-35.3%,28.1
Cc1ccc(CN2C3CCCC2CC(NC(=O)c2ccc(F)cc2)C3)cc1 (stereo unspecified),?,-9.3%,-1.6%,-12.1%,-21.1%,-16.3
